What all share (test): NCI-60 one-dose screen, 48 h (100 = growth as untreated, 0 = no growth, -100 = all killed)
What all share (conditions): 10 µM unless noted

The test system of assay [1] is NCI-H23 lung.
Assay [2] deals with NCI-H226 lung.
The subject of assay [3] is NCI-H322M lung.
Assay [4] deals with HOP-62 NSCLC.
Assay [5] has as its system NCI-H460 lung.
The subject of assay [6] is HOP-92 NSCLC.
For assay [7], the system named is NCI-H522 lung.
For assay [8], the system named is A549/ATCC NSCLC.
Assay [9] concerns 786-0 renal.
Assay [10] relates to COLO 205 colon.

This is part of a sample that, as a whole, favours compounds with a hit. Of some 83,000 tested, about 20% had one in any assay.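 Note: values are percent growth. 100 is the growth of untreated cells, values between 100 and 0 indicate rising inhibition; between -100 and 0 indicates cell death.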 A number with no mark means an inactive call. Active and inactive are the calls of the source. Rule for the calls: active = growth percent below 10; inactive = the rest.

As for `Cc1cc(N=Nc2ccc(-c3ccc(N=Nc4ccc(O)c(C(=O)O)c4)cc3)cc2)c(N)c(N=Nc2ccc(C(=O)O)cc2)c1N`, the growth in assay [1] is 93.4%; in assay [2], 92.4%; in [3] it was 99.9%; in assay [4] it was 99.7%; in assay [5], 117%; in assay [6] it was 71.8%. The growth in assay [7] was 85.2%; in assay [8], 102%; in [9], 84.4%; in [10] it was 108%.
With `CCN(CC)c1ccc(C(=N)c2ccc(N(C)C)cc2)cc1`, the growth in assay [1] is -23.3% (active); in assay [2], 16.4%; in assay [3], 60.6%; in assay [4], 7.49% (active); in assay [5], 0.221% (active); in [6], -21% (active). For the same molecule, the growth in assay [7] is -13.5% (active); in [8], 28.6%; in [9] it was 7.03% (active); in assay [10] it was -54.5% (active).
For `Cc1cc(NC(=O)c2ccc(N)cc2)ccc1N=Nc1ccc2cc(S(=O)(=O)O)cc(S(=O)(=O)O)c2c1`, the growth was 103% in assay [1]; 105% in [2]; 125% in assay [3]; 106% in [4]; 117% in assay [5]; 60.8% in assay [6]. The growth was 129% in [7], 92.1% in assay [8], 112% in [9] and 109% in assay [10].
For `CCCCCCCCCCCCCCCCS(=O)(=O)Nc1cc(C(=O)NN)cc(C(=O)NN)c1`, the growth was 99.1% in assay [1]; 73.1% in [2]; 56.9% in assay [3]; 76.1% in assay [4]; 95.6% in [5]; 92.2% in [6]. Besides, the growth in assay [7] is 78.4%; in [8] it was 91.8%; in assay [9], 96.2%; in assay [10] it was 83.2%.
Take `COc1ccc(/C=C(/C(=O)N2CCN(c3ccccc3)CC2)c2cc(OC)c(OC)c(OC)c2)cc1O`: the growth in assay [1] is 31.5%; in assay [2], 28.9%; in [3], 42%; in [4], 20.6%; in [5] it was 5.38% (active); in assay [6], 94%. Besides, the growth in [7] was -9.76% (active); in [8], 17.4%; in [9], 25.5%; in assay [10], 35.7%.
In the case of `Cc1c(O)c(=O)n(-c2ccccc2)n1C`, the growth is 101% in assay [1]; 100% in assay [2]; 108% in assay [3]; 100% in [4]; 118% in assay [5]; 96.3% in [6]. In addition, the growth in assay [7] was 110%; in assay [8], 105%; in assay [9], 101%; in assay [10], 111%.
Regarding `O=C(Nc1ccccc1Cl)Oc1ccc2ccccc2c1`, the growth in [1] was 91.3%; in assay [2], 88.2%; in assay [3] it was 109%; in assay [4], 92.9%; in [5], 102%; in assay [6] it was 101%. Moreover, the growth in assay [7] is 79.6%; in [8] it was 94.9%; in assay [9], 90.9%; in assay [10], 118%.
Regarding `Cc1ccc(N2C3c4ccccc4N(S(=O)(=O)c4ccc(C)cc4)C2c2ccccc2N3S(=O)(=O)c2ccc(C)cc2)cc1`, the growth in assay [1] is 99.9%; in [2], 94.3%; in [3], 106%; in assay [4], 107%; in assay [5], 99.5%; in assay [6], 101%. Further, the growth in [7] is 106%; in [8], 97.1%; in assay [9], 112%; in [10], 115%.
Regarding `COC(=O)CNS(=O)(=O)c1ccc2c(c1)Cc1cc(S(=O)(=O)NCC(=O)OC)ccc1-2`, the growth in assay [1] is 107%; in [2], 89.9%; in assay [3], 106%; in assay [4], 97.8%; in assay [5], 105%; in assay [6], 99.6%. The growth was 95.7% in [7], 99.7% in [8], 105% in [9] and 107% in assay [10].
In the case of `COc1ccc2c(c1)N(CCO)C1=C(C(=O)OC1)C2c1cccc(Br)c1` (stereo not given), the growth in assay [1] is 29.2%; in assay [2], -5.22% (active); in assay [3], 29%; in assay [4], 29.4%; in assay [5] it was 2.07% (active); in assay [6], 42.7%. The growth in assay [7] was -19.2% (active); in assay [8], 16.4%; in assay [9], 21.4%; in assay [10], -47.2% (active).
In the case of `CCNC(=S)N(Cc1ccccc1)Cc1ccccc1`, the growth is 110% in [1]; 114% in assay [2]; 104% in assay [3]; 94.5% in [4]; 131% in assay [5]; 76.7% in [6]. Also, the growth in assay [7] was 88.1%; in assay [8] it was 98.4%; in [9], 107%; in [10] it was 132%.
Regarding `CN=C1C=C/C(=N/N=c2/ccn(O)cc2C)C=C1C`, the growth was 90% in assay [1]; 103% in [2]; 113% in assay [3]; 97.2% in assay [4]; 111% in assay [5]; 85.7% in assay [6]. Besides, the growth in assay [7] is 77.9%; in assay [8] it was 88.8%; in assay [9], 89.3%; in assay [10] it was 138%.
Turning to `CCc1ccc2c(c1)N(CCO)C1=C(C(=O)OC1)C2c1cccc(Cl)c1` (stereo not given), the growth in assay [1] was 38.8%; in assay [2], 32.4%; in assay [3] it was 39.4%; in [4] it was 31.7%; in assay [5] it was 10.8%; in assay [6], 93.4%. Further, the growth in assay [7] was -22% (active); in assay [8] it was 26.6%; in assay [9], 32.8%; in assay [10] it was 2.49% (active).

The values above are taken from PubChem BioAssay (NCI).
